# Source: paper PMC7826789 (International Journal of Molecular Sciences, 2021)
# What was measured:
# Conditions in all cases: Compound Concentration (nM):1000
# CSF1R = tested on: CSF1R
# CSK = tested on: CSK
# CSNK1A1L = tested on: CSNK1A1L
# CSNK1A1 = tested on: CSNK1A1
# CSNK1D = tested on: CSNK1D
# CSNK1E = tested on: CSNK1E
# CSNK1G1 = tested on: CSNK1G1
# CSNK1G2 = tested on: CSNK1G2
# CSNK1G3 = tested on: CSNK1G3
# CSNK2A1 = tested on: CSNK2A1
# 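Also: KINOMEscan scanMAX binding as percent activity remaining versus control; lower means stronger binding.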
SMILES,Percent Control (CSF1R),Percent Control (CSK),Percent Control (CSNK1A1L),Percent Control (CSNK1A1),Percent Control (CSNK1D),Percent Control (CSNK1E),Percent Control (CSNK1G1),Percent Control (CSNK1G2),Percent Control (CSNK1G3),Percent Control (CSNK2A1)
CN1CCN(C(=O)c2ccc(NC(=O)Nc3ccc(N(C)c4ccnc(Nc5ccc(CS(C)(=O)=O)cc5)n4)cc3)cc2)CC1.Cl [GW830263A],0%,62%,100%,85%,99%,75%,100%,100%,100%,83%
CN(C)c1cc2c(Nc3ccc4c(cnn4Cc4ccccc4)c3)ncnc2cn1 [GW282974X],100%,23%,84%,82%,97%,85%,80%,100%,100%,82%
COc1cc(N2CCN(C(C)C)CC2)ccc1Nc1nc(Nc2ccc(F)cc2C(=O)NC[C@@H](O)CO)c2cc[nH]c2n1 [GSK1392956A],100%,86%,68%,35%,31%,46%,52%,32%,29%,51%
COc1ccccc1-c1cc(/C=C2\C(=O)Nc3ncc(Br)cc32)cc(Br)c1O [GW442130X],100%,100%,100%,100%,94%,79%,100%,94%,100%,66%
COc1ccc2cc(-c3c(-c4ccncc4)nc(-c4ccc(S(C)(=O)=O)cc4C)n3C)ccc2c1 [SB-633825],93%,98%,55%,85%,86%,69%,90%,81%,100%,82%
Cl.O=C(Nc1ccc(Oc2ccc3[nH]c(NC(=O)c4ccccc4)nc3c2)cc1)Nc1cc(C(F)(F)F)ccc1F [GW709042A],6.1%,96%,97%,100%,87%,83%,100%,100%,100%,92%
CCS(=O)(=O)c1ccc(OC)c(Nc2ncc(-c3cccc(OC)c3)o2)c1 [GW580509X],72%,90%,100%,100%,100%,85%,99%,100%,97%,21%
NS(=O)(=O)c1ccc(N/N=C2\C(=O)Nc3ccc(C(=O)NCc4ccncc4)cc32)cc1 [GW300657X],99%,87%,60%,83%,92%,98%,87%,100%,67%,53%
COc1cc(C)c(N(C)C(=O)CN(C)C)cc1Nc1nc(Nc2cccc(F)c2C(N)=O)c2cc[nH]c2n1 [GSK2219385],100%,95%,67%,47%,23%,23%,54%,11%,28%,78%
CCc1ccc(Oc2nccc(-c3c(-c4ccc(F)cc4)ncn3C3CCNCC3)n2)cc1 [SB-242719],100%,80%,66%,5.1%,1.7%,0.4%,83%,40%,53%,77%
CC(C)COC(=O)c1ccc2c(c1)/C(=C/Nc1ccc(S(N)(=O)=O)cc1)C(=O)N2 [GW416981X],100%,100%,50%,99%,100%,100%,96%,94%,100%,9%
Nc1ncnc2occ(-c3ccc(NC(=O)Nc4cc(C(F)(F)F)ccc4F)cc3)c12 [GW770249X],0.2%,74%,92%,100%,82%,76%,98%,92%,99%,100%
CCn1c(-c2nonc2N)nc2c(C#CC(C)(C)O)nc(OCCNC)cc21.Cl [GSK949675],100%,100%,100%,94%,100%,100%,100%,92%,100%,100%
CC1=C(C(=O)Nc2ccc3[nH]ncc3c2)C(c2ccc(Cl)c(Cl)c2)CC(=O)N1 (stereo not drawn) [GSK299115A],97%,91%,66%,84%,100%,100%,100%,88%,96%,91%
COc1cc2ncn(-c3cc(O[C@H](C)c4ccccc4Cl)c(C(N)=O)s3)c2cc1OC [GSK237701A],63%,88%,60%,88%,100%,100%,85%,89%,100%,83%
NS(=O)(=O)c1ccc(N/N=C2\C(=O)Nc3ccc(-c4cnco4)cc32)cc1 [GW276655],100%,92%,78%,76%,60%,96%,100%,72%,91%,50%
C[C@@H](Oc1cc(-n2cnc3ccc(OC4CCN(C)CC4)cc32)sc1C(N)=O)c1ccccc1Cl [GSK579289A],65%,76%,89%,77%,80%,100%,83%,80%,100%,55%
NS(=O)(=O)c1ccc(N/N=C2\C(=O)Nc3ccc(Cl)cc32)cc1 [GW280670X],100%,100%,100%,100%,100%,93%,100%,100%,100%,81%
COc1cccc(-c2c[nH]c3c(N/N=C/c4ccncc4)ncnc23)c1 [GW814408X],46%,66%,100%,88%,92%,83%,100%,90%,100%,14%
O=C(Nc1n[nH]c2nc(-c3ccc(O)cc3)c(Br)cc12)C1CC1 [SB-725317],100%,100%,100%,100%,100%,85%,100%,100%,100%,87%

SMILES,Percent Control (CSF1R),Percent Control (CSK),Percent Control (CSNK1A1L),Percent Control (CSNK1A1),Percent Control (CSNK1D),Percent Control (CSNK1E),Percent Control (CSNK1G1),Percent Control (CSNK1G2),Percent Control (CSNK1G3),Percent Control (CSNK2A1)
COc1cc(C=NNc2ncnc3c2cnn3-c2ccccc2)ccc1O [GW513184X],100%,100%,100%,77%,86%,51%,100%,57%,93%,28%
COc1ccc(COc2ccc(Cc3cnc(N)nc3N)cc2OC)cc1 [GW632580X],,87%,86%,100%,100%,100%,88%,88%,100%,90%
Cc1cc(O)cc(C)c1/C=C/c1cncc(C(N)=O)c1 [GW435821X],34%,80%,100%,100%,100%,86%,100%,100%,100%,90%
O=C1Nc2ccc(C(=O)c3ccco3)cc2C1=Cc1cc(Cl)c(O)c(Cl)c1 [GW406108X],93%,79%,100%,93%,100%,100%,82%,96%,100%,9.7%
NS(=O)(=O)c1ccc(Nc2ncc(-c3ccccc3)o2)cc1 [GW572399X],100%,100%,100%,100%,100%,83%,100%,100%,100%,76%
C/C(Nc1ccc(S(N)(=O)=O)cc1)=C1/C(=O)Nc2ccccc21 [GW335962X],100%,86%,97%,67%,87%,100%,88%,85%,99%,57%
COc1cc2ncnc(Nc3ccc4c(cnn4Cc4ccccc4)c3)c2cc1OC.Cl [GW282449A],100%,5.1%,100%,100%,100%,97%,100%,100%,100%,82%
COc1cc(/C=N/Nc2ncnc3[nH]ncc23)ccc1O [GW578748X],93%,67%,94%,61%,57%,60%,67%,42%,79%,8.7%
COc1ccc2c(-c3ccnc(Nc4cccc(OC(F)(F)F)c4)n3)cnn2n1 [GW810372X],100%,100%,100%,92%,100%,100%,98%,100%,100%,67%
Cl.c1ccc(Cc2nc3ccc(Nc4ncnc5ccccc45)cc3[nH]2)cc1 [GR269666A],100%,22%,100%,100%,100%,93%,100%,100%,100%,82%
COC(=O)Nc1nc2ccc(Oc3ccc(NC(=O)Nc4cc(C(F)(F)F)ccc4F)cc3)cc2s1.Cl [GW693917A],2.3%,70%,92%,83%,100%,98%,96%,100%,94%,91%
CC1=C(C(=O)Nc2ccc3[nH]ncc3c2)C(c2ccc3ccccc3c2)CC(=O)N1 (stereo not drawn) [GSK270822A],82%,95%,64%,91%,100%,100%,92%,89%,100%,80%
Cl.O=C(Nc1ccc(Oc2ccc3[nH]c(NC(=O)c4ccco4)nc3c2)cc1)Nc1cc(C(F)(F)F)ccc1F [GW683134A],1.5%,85%,90%,100%,98%,93%,100%,100%,100%,88%
NS(=O)(=O)c1ccc(N/N=C2\C(=O)Nc3ccc(C(=O)NCCc4c[nH]cn4)cc32)cc1 [GW300660X],100%,100%,100%,89%,100%,100%,100%,100%,100%,27%
Cl.O=C(O[C@H]1CN[C@H](C#Cc2cc3ncnc(Nc4ccc5c(cnn5Cc5ccccc5)c4)c3s2)C1)N1CCOCC1 [GSK200398A],100%,67%,92%,89%,91%,79%,92%,100%,92%,75%
CCS(=O)(=O)c1ccc(OC)c(Nc2ncc(-c3cccc(F)c3)o2)c1 [GW621970X],48%,98%,100%,100%,100%,100%,100%,100%,100%,6.2%
Cl.O=S1CCN(Cc2ccc(-c3ccc4ncnc(Nc5ccc(OCc6ccccc6)c(F)c5)c4c3)o2)CC1 [GW576924A],100%,100%,100%,100%,100%,100%,100%,100%,100%,84%
COc1cccc(-n2ncc3c(N/N=C/c4ccncc4)ncnc32)c1 [GW784752X],100%,78%,91%,94%,92%,100%,100%,100%,100%,20%
COc1ccc2[nH]c3c4[nH]c5ccc(OC)cc5c4c4c(c3c2c1)C(=O)NC4=O [GW296115X],58%,95%,91%,62%,94%,52%,74%,86%,100%,61%
CN(C)CCNC(=O)Nc1ccc(N(C)c2ccnc(Nc3ccc(CS(C)(=O)=O)cc3)n2)cc1.Cl [GW830900A],0.6%,98%,85%,79%,93%,88%,90%,96%,95%,78%
